Where a name gives a salt, the structure may show the parent alone.
system: Danio rerio larvae (5 dpf); test: optomotor response to green moving lines, difference vs DMSO (percentage points (treated minus DMSO)); higher = more of the behaviour than the DMSO vehicle control; conditions: 10 µM; exposure time: 3 h pre-incubation + 3 h imaging
Procedure: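 5-dpf wild-type zebrafish larvae were imaged in 96-well plates. They were treated with 190 Tocris FDA-approved drugs at 10 µM (1 µl/ml DMSO) for 3 h before and 3 h during imaging at 28.5 °C, 48 larvae per drug. Automated image analysis gave % time moving and optomotor responses. Values are drug group mean minus DMSO vehicle mean (n=844), in percentage points, for 10 behaviours.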

In order of falling “optomotor response to green moving lines” value:
1. O=C(NCC1CCCCN1)c1cc(OCC(F)(F)F)ccc1OCC(F)(F)F (stereo not given) [Flecainide acetate]  18.1
2. CC(C)OC(=O)C(C)(C)Oc1ccc(C(=O)c2ccc(Cl)cc2)cc1 [Fenofibrate]  8.84
3. Cc1cc2c(s1)Nc1ccccc1N=C2N1CCN(C)CC1 [Olanzapine]  8.6
4. Nc1nc2[nH]cc(CCc3ccc(C(=O)N[C@@H](CCC(=O)O)C(=O)O)cc3)c2c(=O)[nH]1 [Pemetrexed]  8.22
5. Nc1cccc2c1CN(C1CCC(=O)NC1=O)C2=O (stereo not given) [Lenalidomide]  7.44
6. CN(C)CCc1c[nH]c2ccc(C[C@H]3COC(=O)N3)cc12 [Zolmitriptan]  6.88
7. O=c1[nH]c(=O)n([C@H]2C[C@H](O)[C@@H](CO)O2)cc1C(F)(F)F [Trifluorothymidine]  6.4
8. CC(=O)NC[C@H]1CN(c2ccc(N3CCOCC3)c(F)c2)C(=O)O1 [Linezolid]  5.36
9. CN/C(=N\CCSCc1nc[nH]c1C)NC#N [Cimetidine]  5.06
10. OCCN(CCO)c1nc(N2CCCCC2)c2nc(N(CCO)CCO)nc(N3CCCCC3)c2n1 [Dipyridamole]  5.01
11. CC(CCc1ccc(O)cc1)NCCc1ccc(O)c(O)c1 (stereo not given) [Dobutamine hydrochloride]  4.26
12. CCC(C)(C)C(=O)O[C@H]1C[C@@H](C)C=C2C=C[C@H](C)[C@H](CC[C@@H]3C[C@@H](O)CC(=O)O3)[C@H]21 [Simvastatin]  4.17
13. CC(C)[C@H]1CC[C@H](C(=O)N[C@H](Cc2ccccc2)C(=O)O)CC1 [Nateglinide]  4.02
14. CN1CCN(CCCN2c3ccccc3Sc3ccc(Cl)cc32)CC1 [Prochlorperazine dimaleate]  3.92
15. CC(C)(C(=O)O)c1ccc(C(O)CCCN2CCC(C(O)(c3ccccc3)c3ccccc3)CC2)cc1 (stereo not given) [Fexofenadine hydrochloride]  3.69
16. COc1cc(Nc2c(C#N)cnc3cc(OCCCN4CCN(C)CC4)c(OC)cc23)c(Cl)cc1Cl [Bosutinib]  2.65
17. C[C@@H]1C[C@H]2[C@@H]3CCC4=CC(=O)C=C[C@]4(C)[C@@]3(F)[C@@H](O)C[C@]2(C)[C@@]1(O)C(=O)CO [Dexamethasone]  1.46
18. Nc1ncn([C@@H]2O[C@H](CO)[C@@H](O)[C@H]2O)c(=O)n1 [5-Azacytidine]  1.33
19. CCOc1nc2cccc(C(=O)O)c2n1Cc1ccc(-c2ccccc2-c2nnn[nH]2)cc1 [Candesartan]  0.689
20. COCCc1ccc(OCC(O)CNC(C)C)cc1 (stereo not given) [Metoprolol tartrate]  0.682
21. CO[C@H]1/C=C/O[C@@]2(C)Oc3c(C)c(O)c4c(O)c(c5c(nc6cc(C)ccn65)c4c3C2=O)NC(=O)/C(C)=C\C=C\[C@H](C)[C@H](O)[C@@H](C)[C@@H](O)[C@@H](C)[C@H](OC(C)=O)[C@@H]1C [Rifaximin]  0.563
22. Cc1ccc(O)c([C@H](CCN(C(C)C)C(C)C)c2ccccc2)c1 [Tolterodine L-tartrate]  0.477
23. Nc1nc2c(ncn2COCCO)c(=O)[nH]1 [Acyclovir]  0.472
24. COc1ccccc1OCC(O)CN1CCN(CC(=O)Nc2c(C)cccc2C)CC1 (stereo not given) [Ranolazine dihydrochloride]  -0.274
25. OC(c1cc(C(F)(F)F)nc2c(C(F)(F)F)cccc12)C1CCCCN1 (stereo not given) [Mefloquine hydrochloride]  -0.307
26. COc1cc([C@@H]2c3cc4c(cc3[C@@H](O[C@@H]3O[C@@H]5CO[C@@H](C)O[C@H]5[C@H](O)[C@H]3O)[C@H]3COC(=O)[C@H]23)OCO4)cc(OC)c1O [Etoposide]  -0.812
27. CN1CC(=O)N2[C@H](c3ccc4c(c3)OCO4)c3[nH]c4ccccc4c3C[C@@H]2C1=O [Tadalafil]  -0.909
28. CC1CNc2c(cccc2S(=O)(=O)N[C@@H](CCCNC(=N)N)C(=O)N2CC[C@@H](C)C[C@@H]2C(=O)O)C1 (stereo not given in full) [Argatroban]  -1.18
29. COC(=O)C1=C(C)NC(C)=C(C(=O)OC(C)C)C1c1cccc2nonc12 (stereo not given) [Isradipine]  -1.42
30. Cn1nnc2c(C(N)=O)ncn2c1=O [Temozolomide]  -1.84
31. CC(C)C(=O)Nc1ccc([N+](=O)[O-])c(C(F)(F)F)c1 [Flutamide]  -1.99
32. CC(=O)Oc1cc2c(s1)CCN(C(C(=O)C1CC1)c1ccccc1F)C2 (stereo not given) [Prasugrel]  -2.39
33. CNC(=O)c1cc(Oc2ccc(NC(=O)Nc3ccc(Cl)c(C(F)(F)F)c3)cc2)ccn1 [Sorafenib]  -2.72
34. NC(=O)c1ncn([C@@H]2O[C@H](CO)[C@@H](O)[C@H]2O)n1 [Ribavirin]  -3.77
35. CCCc1nc2c(C)cc(-c3nc4ccccc4n3C)cc2n1Cc1ccc(-c2ccccc2C(=O)O)cc1 [Telmisartan]  -3.99
36. COCCCOc1cc(C[C@@H](C[C@H](N)[C@@H](O)C[C@H](C(=O)NCC(C)(C)C(N)=O)C(C)C)C(C)C)ccc1OC [Aliskiren hemifumarate]  -4.53
37. COC(c1ccccc1)(c1ccccc1)[C@H](Oc1nc(C)cc(C)n1)C(=O)O [Ambrisentan]  -4.71
38. NS(=O)(=O)c1cc(C(=O)O)c(NCc2ccco2)cc1Cl [Furosemide]  -6.99
39. Cc1cccc(CN2CCN(C(c3ccccc3)c3ccc(Cl)cc3)CC2)c1 (stereo not given) [Meclizine dihydrochloride]  -8.55
40. CCCCC1=NC2(CCCC2)C(=O)N1Cc1ccc(-c2ccccc2-c2nnn[nH]2)cc1 [Irbesartan]  -19
